Rows were chosen to be rich in hits. Some 7.8% of all compounds tested hit in one or more screens of this group.
MITF inh: blocks MITF activity; TRPM1 promoter luciferase, luminescence, 24 h; inhibition, % (no concentration beside the values); hit rate 0.28% among 37,000; in the data active = inhibition above about 85%; inconclusive = no clear call, values can overlap the other calls; inactive = below about 68%;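 also: human melanocyte line stably carrying TRPM1 promoter luciferase reporter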
Hedgehog inh: Sonic Hedgehog pathway inhibition. Shh-LIGHT2 Gli-luciferase reporter, 30 h. inhibition, % (test concentration not listed). hit rate 2.1% among 22,000. AID 2313;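 active = mean inhibition across valid replicates above about 65%, limit read from the data; inconclusive = mean under the limit, yet half or more replicates past it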;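 also: pathway switched on by Shh-conditioned medium diluted 1 in 25 in low serum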
NOMO-1 viab: STK33 inhibitor candidate reducing NOMO-1 cell viability; NOMO-1 AML viability, CellTiter-Glo luminescence, 72 h; inhibition, % (no concentration beside the values); hit rate 7.5% among 37,000; AID 2330; in the data active = inhibition above about 80%; inconclusive = no clear call, values can overlap the other calls
* = called active by the depositor; ? = inconclusive; . = not tested or not shown.

SMILES	MITF inh	Hedgehog inh	NOMO-1 viab
C[C@H]1CN([C@@H](C)CO)C(=O)c2cc(NC(=O)Nc3cccc4ccccc34)ccc2O[C@H]1CN(C)CC1CCCCC1	-24	.	25
CCC(=O)OCC(=O)[C@@]1(OC(=O)CC)[C@@H](C)CC2C3CCC4=CC(=O)C=C[C@]4(C)C3(F)[C@@H](O)C[C@@]21C (some centres not stated)	-19	25	0
O=C1CC(C(=O)Nc2ccc(C(=O)O)c(O)c2)C(c2ccccc2)O1 (configuration not stated)	-16	.	8
S=C(c1ccccc1)N1CCN(Cc2ccccc2)CC1	18	16	13
O=C(CN1C(=O)C2C3C=CC(C4CC34)C2C1=O)Nc1ccc(Oc2ccccc2Cl)cc1 (configuration not stated)	3	.	-1
CNC[C@H]1Oc2ccc(NC(=O)Nc3c(C)noc3C)cc2CC(=O)N([C@@H](C)CO)C[C@@H]1C	-24	-23	4
C[C@@H]1CCCCO[C@@H](CN(C)C(=O)CCC(F)(F)F)[C@@H](C)CN([C@H](C)CO)C(=O)c2cc(NC(=O)CCCN(C)C)ccc2O1	4	-22	-1
C[C@H](CO)N1C[C@H](C)[C@@H](CN(C)Cc2ccc(Oc3ccccc3)cc2)Oc2ccc(NS(=O)(=O)c3ccccc3)cc2C1=O	4	.	55
CCOC(=O)c1nnn2c1nc(Sc1nnc(-c3ccncc3)n1C)c1ccccc12	7	-13	117*
Cc1cccc(OCC(=O)Nc2cc(-c3nc4cc(Cl)ccc4o3)ccc2C)c1	12	.	103*
C[C@H]1CN([C@@H](C)CO)C(=O)c2cccc(NC(=O)c3cnccn3)c2O[C@H]1CN(C)Cc1ccncc1	-2	-13	19
CC(C)NC(=O)N(C)C[C@H]1Oc2c(NC(=O)Nc3ccc(C(F)(F)F)cc3)cccc2C(=O)N([C@H](C)CO)C[C@H]1C	12	-15	115*
Cc1ccc(S(=O)(=O)N(C)C[C@H]2Oc3c(NC(=O)Nc4ccc(F)cc4)cccc3C(=O)N([C@@H](C)CO)C[C@@H]2C)cc1	-16	6	35
C[C@@H]1CCCCO[C@@H](CN(C)C(=O)Nc2ccc(C(F)(F)F)cc2)[C@@H](C)CN([C@H](C)CO)C(=O)c2cc(NC(=O)Nc3ccc4c(c3)OCO4)ccc2O1	-9	.	58
C[C@@H]1CN([C@@H](C)CO)C(=O)Cc2cc(NS(=O)(=O)c3ccc(Cl)cc3)ccc2O[C@@H]1CN(C)C(=O)Nc1ccc(C(F)(F)F)cc1	0	.	40
COc1ccc(CN(C)C[C@H]2OCCCC[C@@H](C)Oc3ccc(NC(=O)Nc4ccc(C(F)(F)F)cc4)cc3C(=O)N([C@H](C)CO)C[C@@H]2C)cc1	-29	?	85*
CCCCc1c(-c2ccc(O)cc2)[nH]c2nccnc12	22	-15	83*
C[C@H]1CN([C@@H](C)CO)C(=O)c2cc(NC(=O)CCN3CCOCC3)ccc2O[C@H]1CN(C)Cc1ccc2c(c1)OCO2	-1	.	3
C[C@@H]1CCCCO[C@@H](CN(C)C(=O)c2ccccc2)[C@@H](C)CN([C@H](C)CO)C(=O)c2cc(NC(=O)CCCN(C)C)ccc2O1	6	.	19
C[C@@H]1CN([C@@H](C)CO)C(=O)Cc2cc(NC(=O)Nc3ccc(C(F)(F)F)cc3)ccc2O[C@@H]1CN(C)Cc1ccc2c(c1)OCO2	10	14	122*
CN(CC(=O)Nc1ccc2c(c1)OCCO2)S(=O)(=O)c1cc(Cl)ccc1Cl	3	.	6
C[C@@H]1CN([C@@H](C)CO)C(=O)c2cccc(NC(=O)C3CC3)c2O[C@@H]1CN(C)Cc1ccc(C(=O)Nc2ccccc2N)cc1	4	.	128*
C[C@H](CO)N1C[C@H](C)[C@@H](CN(C)C(=O)Nc2ccc(F)cc2)Oc2ccc(NC(=O)Nc3ccc4c(c3)OCO4)cc2C1=O	-4	-53	-3
COc1ccc(S(=O)(=O)Nc2ccc3c(c2)C(=O)N([C@@H](C)CO)C[C@@H](C)[C@H](CN(C)Cc2ccc(C(=O)O)cc2)O3)cc1	-2	.	8
Cc1c(C(=O)Nc2sc3c(c2C(=O)NCCc2ccccc2)CCC3)oc2ccc(F)cc12	-14	.	-3
SMILES	MITF inh	Hedgehog inh	NOMO-1 viab
C[C@H](CO)N1C[C@H](C)[C@@H](CN(C)Cc2ccncc2)Oc2c(NC(=O)c3cnccn3)cccc2C1=O	-11	70*	7
Cn1cnnc1SCC(=O)c1ccc2c(c1)OCCO2	-13	.	-3
C[C@H]1CN([C@@H](C)CO)C(=O)c2cc(NC(=O)Nc3cccc4ccccc34)ccc2O[C@H]1CN(C)S(C)(=O)=O	10	-13	-9
CC(=O)N[C@H]1[C@H](O[C@H]2CC[C@@]3(C)C(CC[C@]4(C)C3CC=C3[C@@H]5CC(C)(C)CC[C@]5(C(=O)O)CC[C@]34C)C2(C)C)O[C@H](CO[C@@H]2OC[C@H](O)[C@H](O)[C@H]2O[C@@H]2OC[C@H](O)[C@H](O)[C@H]2O)[C@@H](O)[C@@H]1O (some centres not stated)	19	109*	120*
O=c1[nH]nc(-c2ccccc2)c2ccccc12	-3	19	13
C[C@@H]1CN([C@@H](C)CO)C(=O)c2cccc(NC(=O)c3ccc(-c4nccs4)cc3)c2O[C@H]1CN(C)Cc1ccc(Oc2ccccc2)cc1	60	28	111*
CC(C)NC(=O)N(C)C[C@@H]1Oc2c(NC(=O)Nc3ccc(C(F)(F)F)cc3)cccc2C(=O)N([C@@H](C)CO)C[C@H]1C	7	?	15
COc1ccc2c(c1)O[C@@H]1COc3cc(OC)c(OC)cc3[C@@H]1C2=O	110*	32	52
CC1(C)Cc2nc3sc4c(SCC(=O)N5CCOCC5)ncnc4c3cc2CO1	-29	.	-10
C[C@@H]1CCCCO[C@H](CN(C)Cc2ccccc2)[C@@H](C)CN([C@H](C)CO)C(=O)c2cc(NC(=O)Nc3ccc(C(F)(F)F)cc3)ccc2O1	-1	.	104*
Cc1noc(C)c1S(=O)(=O)Nc1ccc2c(c1)C(=O)N([C@@H](C)CO)C[C@@H](C)[C@@H](CN(C)Cc1ccc(Oc3ccccc3)cc1)O2	17	29	102*
C[C@@H]1CN([C@H](C)CO)C(=O)Cc2cc(NS(=O)(=O)c3ccc(Cl)cc3)ccc2O[C@H]1CN(C)Cc1ccc(-c2ccccc2)cc1	-5	0	66
COc1ccc(I)cc1C(Nc1cc(C)ccn1)c1ccc2cccnc2c1O (configuration not stated)	41	.	111*
C[C@@H]1CN([C@@H](C)CO)C(=O)Cc2cc(NS(=O)(=O)c3ccccc3)ccc2O[C@@H]1CN(C)CC1CCCCC1	-20	12	24
C[C@@H]1CN([C@H](C)CO)C(=O)c2cc(NC(=O)Nc3ccc(C(F)(F)F)cc3)ccc2O[C@H]1CN(C)S(=O)(=O)c1ccc(Cl)cc1	11	.	54
COC(=O)NC(Nc1cccc(C(F)(F)F)c1)C(=O)c1ccccc1 (configuration not stated)	4	.	37
O=C(/C=C/Oc1ccc(Cl)cc1)c1ccc(Br)cc1	4	14	117*
C[C@@H]1CN([C@@H](C)CO)C(=O)c2cc(NC(=O)Nc3cccc4ccccc34)ccc2O[C@@H]1CN(C)CC1CCCCC1	-52	39	118*
COc1ccc(OC)c(NC(=O)COc2ccc3c(C)cc(=O)oc3c2)c1	-22	.	-6
CCOC(=O)c1nnn2c1nc(Sc1nc3ccccc3o1)c1ccccc12	16	-1	116*
C[C@@H]1CN([C@@H](C)CO)C(=O)c2cc(NC(=O)Nc3ccc(C(F)(F)F)cc3)ccc2O[C@@H]1CN(C)Cc1ccccc1	30	33	119*
CC(C)NC(=O)Nc1ccc2c(c1)CC(=O)N([C@H](C)CO)C[C@H](C)[C@H](CN(C)C(=O)Nc1cccc3ccccc13)O2	-11	-29	13

Screening data: PubChem BioAssay, Broad Institute
